ALOX12 inhib = 12-hLO (ALOX12) enzyme inhibition; P18054; purified 12-hLO, xylenol orange hydroperoxide absorbance; Potency, µM (top dose mostly 57.1 µM), actives largely listed as inhibitors; hit rate 0.12% among 150,000; active means well fitted inhibition curve with a large enough effect; inconclusive means small, poorly fitted or top-dose-only effect; further: nearly all actives have a fitted effect of over 55% in size
Target sequence (P18054 whole entry, looked up): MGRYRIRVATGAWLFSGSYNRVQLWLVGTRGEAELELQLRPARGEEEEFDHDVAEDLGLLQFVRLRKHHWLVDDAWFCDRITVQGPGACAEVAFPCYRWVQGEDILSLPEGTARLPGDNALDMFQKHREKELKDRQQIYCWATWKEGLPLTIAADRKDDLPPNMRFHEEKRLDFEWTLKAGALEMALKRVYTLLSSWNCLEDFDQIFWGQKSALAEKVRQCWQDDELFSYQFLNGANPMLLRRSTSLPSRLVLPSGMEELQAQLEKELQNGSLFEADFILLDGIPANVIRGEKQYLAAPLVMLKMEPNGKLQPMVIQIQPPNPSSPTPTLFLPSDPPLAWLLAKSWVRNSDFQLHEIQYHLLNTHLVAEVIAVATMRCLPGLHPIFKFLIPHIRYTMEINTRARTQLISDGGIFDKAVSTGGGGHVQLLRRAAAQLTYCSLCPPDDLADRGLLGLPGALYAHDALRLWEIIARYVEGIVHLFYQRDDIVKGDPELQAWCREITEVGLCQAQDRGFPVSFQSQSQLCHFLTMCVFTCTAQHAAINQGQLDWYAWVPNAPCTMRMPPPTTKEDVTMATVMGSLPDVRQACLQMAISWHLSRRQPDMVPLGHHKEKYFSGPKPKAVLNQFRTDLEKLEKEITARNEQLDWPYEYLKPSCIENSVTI
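Purified human 12hLO (150 nM), preincubated 15 min with compound, then 40 uM arachidonic acid for 30 min, room temperature, Hepes pH 7.0 with 0.01% Triton X-100. Hydroperoxide detected by ferrous iron/xylenol orange; 573/405 nm absorbance ratio gives reaction progress.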
HPGD inh = blocks human HPGD enzyme activity. Potency, µM, usual class: inhibitors. purified HPGD, NADH fluorescence kinetic, PGE2 substrate. hit rate 4.3% among 150,000. P15428
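20 nM HPGD preincubated 15 min at room temperature with compound in 50 mM Tris-HCl pH 8, 0.01% Tween 20. Started with 1 mM NAD+ and 30 uM prostaglandin E2; NADH fluorescence (360/450 nm) read 5 times over 30-s intervals, last minus first.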
Lamin A splicing = LMNA splicing modulation. AID 1487. HeLa LMNA splicing GFP/RFP minigene ratio, 48 h. Potency, µM (highest dose often 46.1 µM), most hits filed as inhibitors. hit rate 0.01% among 200,000; active means well fitted inhibition curve with a large enough effect in the signal ratio, with a control signal flat, not every such curve was filed as active; inconclusive means small, poorly fitted or top-dose-only effect, or effect the other way, or a change in a side signal; the % refers to the signal ratio
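S3 HeLa cells stably expressing lamin A-EGFP splicing minigene plus DsRed2, 600 cells/well, 48 h compound exposure at 37C. Laser-scanning cytometry; analysed as GFP (500-530 nm)/RFP (575-640 nm) total intensity ratio; 0.5% DMSO vehicle.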
ALDH1A1 block = ALDH1A1 (human) enzyme inhibition; AID 1030; hit rate 7.3% among 220,000; Potency, µM (series often up to 75.3 µM), hits mostly inhibitors; P00352; Purified ALDH1A1, NADH fluorescence, propionaldehyde substrate
PNC assembly inh = blocks assembly of the perinucleolar compartment | PC3M PTB-GFP, PNC prevalence imaging, 16 h; hits give low values | activity change (PNC), negative = inhibition, % at 10 µM | hit rate 3.1% among 140,000;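 active means readout at or below -70, meaning at least 70% loss of cells showing the perinucleolar compartment, a nuclear body marking cancer cells; inconclusive means readout between -30 and a set limit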
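PC3M cells stably expressing PTB-GFP, 750–1000 cells/well, treated 16 h at 37 °C with compound (23 nl of library stock), in duplicate. After paraformaldehyde fixation and Hoechst stain, imaged at 20x; PNC prevalence scored by image analysis.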
Large screens that a line does not name were inactive. This is a sample that favours compounds with a hit; in the whole collection about 10% have one here. Unless noted, the call rests on the fitted dose curve; in most records, active means well fitted inhibition curve with a large enough effect (not every such curve was filed as active); inconclusive means small, poorly fitted or top-dose-only effect, or another doubt; inactive means no such curve, though single readings can be large or run the other way.

C=CC1=C2C=C(C3CC3)N(CCN3CCOCC3)C=C2C(=O)C(C)(OC(=O)c2ccco2)C1=O (stereo not drawn)	ALDH1A1 block inconclusive (no result: PNC assembly inh)
COCCn1c(=O)c(CCc2ccccc2)nc2cnc(OC)nc21	ALDH1A1 block inconclusive (no result: Lamin A splicing, PNC assembly inh)
CCOC(=O)/C=C/C(=O)Nc1ccc(S(=O)(=O)N2CCCCCC2)cc1	Lamin A splicing inconclusive, ALDH1A1 block 3.5µM (no result: ALOX12 inhib, HPGD inh, PNC assembly inh)
Cn1cc(/C=N/n2cnc3scc(-c4ccccc4)c3c2=O)c2ccccc21	Lamin A splicing inconclusive, ALDH1A1 block inconclusive, PNC assembly inh -113
N#CC1=C(N)SC(N)=C(C#N)C1C1CC=CCC1 (stereo not drawn)	ALDH1A1 block inconclusive
C[N+](C)([O-])Cc1cc(-c2ccccc2)ccc1O	none (no result: Lamin A splicing, PNC assembly inh)
Cc1ccc(NC(=O)CCCCCN2C(=O)c3ccccc3C2=O)nc1	PNC assembly inh inconclusive
NC(=O)Cn1cnc2nc3n(c2c1=O)CCC3	none (no result: ALOX12 inhib, HPGD inh, Lamin A splicing, PNC assembly inh)
Clc1ccc(CSC2=NCCN2)cc1Cl	none (no result: Lamin A splicing, PNC assembly inh)
CN(/C(=N\S(=O)(=O)c1ccccc1)C(F)(F)F)c1ccccc1	ALDH1A1 block 28µM
COc1ccc(C2C(=O)N(C3CCCCCC3)CC(=O)N2CCc2ccc(OC)c(OC)c2)cc1 (stereo not drawn)	none (no result: ALOX12 inhib, HPGD inh, ALDH1A1 block, PNC assembly inh)
O=c1oc2ccccc2c(O)c1/C=C1\C=Nc2ccccc21	HPGD inh 2.24µM, ALDH1A1 block 12.6µM
COc1c(Cl)cnn(-c2ccc(C)cc2)c1=O	ALDH1A1 block inconclusive
Cc1cc(N)n(-c2ccc(S(=O)(=O)c3ccc(C(C)C)cc3)cc2)n1	Lamin A splicing inconclusive, ALDH1A1 block 35.5µM (no result: ALOX12 inhib, HPGD inh, PNC assembly inh)
CC(C)C(c1nnnn1Cc1ccccc1)N1CCN(Cc2ccco2)CC1 (stereo not drawn)	ALDH1A1 block inconclusive, PNC assembly inh inconclusive
NNC(=O)C=C1CCN(c2ncc(C(F)(F)F)cc2Cl)CC1	ALDH1A1 block 16µM
Cc1cc(/C=C2\C(=N)N3C(SCc4ccccc4)=NSC3=NC2=O)c(C)n1Cc1ccccc1	HPGD inh inconclusive
CC1CCN(C(C)C(=O)Nc2ccccc2-c2ccccc2)CC1 (stereo not drawn)	none
Nc1cc(C(=O)O)c(O)c(S(=O)(=O)O)c1	ALDH1A1 block inconclusive (no result: Lamin A splicing, PNC assembly inh)
CCC(=O)N(Cc1cc(=O)[nH]c2ccccc12)c1cccc(C)c1	HPGD inh inconclusive, ALDH1A1 block 40µM
Fc1ccc(C(OCCCc2cnc[nH]2)c2ccc(F)cc2)cc1	Lamin A splicing inconclusive (no result: PNC assembly inh)
O=[N+]([O-])c1ccc(COn2nnc3ccccc32)cc1	none (no result: ALOX12 inhib, HPGD inh, PNC assembly inh)
Cc1csc2nc(-c3cccc(NC(=O)c4cccc(F)c4)c3)cn12	none (no result: ALOX12 inhib, HPGD inh, ALDH1A1 block, PNC assembly inh)
CC(=O)c1sc(Nc2ccc(C)cc2)nc1C	none (no result: ALOX12 inhib, HPGD inh, PNC assembly inh)
CC(C)CN1C(=O)c2ccccc2C1(O)Cc1ccccc1 (stereo not drawn)	ALDH1A1 block inconclusive
C=CCn1c(O)c(C=Nc2ccccc2)sc1=S	ALDH1A1 block inconclusive (no result: ALOX12 inhib, HPGD inh, PNC assembly inh)
COCCc1ccc(OCC(O)CNC(C)C)cc1 (stereo not drawn)	PNC assembly inh -91
O=C(NCCc1ccccc1)C1CCN(C(=O)NCc2ccccc2)CC1	none
COc1ccc(C(=O)NNc2ncnc3c2cnn3-c2ccccc2)cc1	none (no result: ALOX12 inhib, HPGD inh, ALDH1A1 block, PNC assembly inh)
Cc1[nH]c(=O)c(C(=O)c2ccccc2O)cc1C(=O)O	none (no result: ALOX12 inhib, HPGD inh, PNC assembly inh)
O=C(O)c1cccc(N/N=C/C2=C(Cl)c3cc(Cl)ccc3SC2)c1	Lamin A splicing inconclusive, ALDH1A1 block 20µM (no result: ALOX12 inhib, HPGD inh, PNC assembly inh)
Cc1sc2nc(COC(=O)c3ccc(N4CCCC4)c([N+](=O)[O-])c3)[nH]c(=O)c2c1C	ALDH1A1 block 18µM
Cc1ccc(OCC(=O)c2ccc(Cl)s2)c([N+](=O)[O-])n1	ALDH1A1 block 2.2µM (no result: ALOX12 inhib, HPGD inh, PNC assembly inh)
N#Cc1cccc(NC(=O)N2CC[C@@]3(CCCN(C(=O)c4cnccn4)C3)C2)c1	ALDH1A1 block inconclusive (no result: Lamin A splicing, PNC assembly inh)
COC(=O)C/C=C\[C@@H](C)[C@H]1C=C[C@H](O)[C@@H](CO)O1	none (no result: ALOX12 inhib, HPGD inh, Lamin A splicing, PNC assembly inh)
Cc1ccc(CCNC(=O)C2CCN(C(=O)c3sccc3-n3cccc3)CC2)cc1	ALDH1A1 block 1µM
O=c1cc(-c2ccccc2Cl)oc2cc(O)cc(O)c12	HPGD inh 18µM, Lamin A splicing inconclusive, ALDH1A1 block inconclusive
O=c1cc(CO)occ1O	none (no result: Lamin A splicing, PNC assembly inh)
C(=N\c1nccs1)/c1c[nH]c2ccccc12	ALDH1A1 block 13µM
Cc1ccc(CNC(=O)[C@H](C)[C@H]2C[C@]2(C)[C@H](NC(=O)OCc2ccccc2)c2ccccc2)c(F)c1F	ALDH1A1 block 3.2µM (no result: Lamin A splicing, PNC assembly inh)
